From PubChem BioAssay
LmPK inh: LmPK (Leishmania mexicana) enzyme inhibition; purified LmPK, Kinase-Glo ATP luminescence, 1 h; AID 1721; 290,000 tested, 0.37% active; Q27686; Potency, µM (titrated, usually from 57.5 µM), actives largely listed as inhibitors
Target sequence (Q27686 whole entry, looked up): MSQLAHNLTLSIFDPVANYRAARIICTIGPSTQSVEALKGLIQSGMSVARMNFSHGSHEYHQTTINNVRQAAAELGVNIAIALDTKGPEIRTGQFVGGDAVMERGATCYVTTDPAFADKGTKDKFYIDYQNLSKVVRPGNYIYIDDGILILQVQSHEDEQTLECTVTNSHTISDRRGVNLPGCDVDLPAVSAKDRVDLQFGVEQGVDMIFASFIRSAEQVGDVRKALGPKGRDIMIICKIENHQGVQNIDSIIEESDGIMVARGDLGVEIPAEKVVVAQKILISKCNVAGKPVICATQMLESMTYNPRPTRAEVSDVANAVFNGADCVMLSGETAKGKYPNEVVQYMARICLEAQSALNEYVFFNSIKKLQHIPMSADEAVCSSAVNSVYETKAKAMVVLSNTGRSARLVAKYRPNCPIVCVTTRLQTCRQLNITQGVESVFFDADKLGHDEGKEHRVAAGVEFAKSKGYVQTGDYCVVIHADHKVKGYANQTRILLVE
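Screened at intermediate enzyme activity to detect both inhibitors and activators: LmPK at 0.1 nM, with a 0.5 nM enzyme column as activation reference. PEP 0.5 mM, ADP 0.1 mM; ATP detected by luminescence after 1 h.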
AMA1 RON2 block: AMA1-RON2 (P. falciparum) interaction inhibition; 360,000 tested, 0.2% active; AID 720542; AlphaScreen AMA1-biotinylated RON2 peptide binding; Potency, µM (doses to about 58.2 µM), actives largely listed as inhibitors; also: nearly all actives have a fitted effect of over 45% in size
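AMA1 (3D7) with his tag at 25 nM final met compounds first, then biotinylated RON2 peptide at 25 nM; detection used donor plus acceptor beads, 10 µg/mL apiece, read by AlphaScreen after 30 min at room temperature.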
Tb PYK inh: T. brucei pyruvate kinase inhibition. Q57TT1. TbPYK enzyme, Kinase-Glo Plus ATP luminescence, 45 min. Potency, µM (highest dose often 76.8 µM), hits mostly inhibitors. 410,000 tested, 0.12% active; also: nearly all actives have a fitted effect of over 50% in size
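Activity of T. brucei pyruvate kinase was followed by Kinase-Glo Plus luminescence after the enzyme reacted 45 min at room temperature with 130 uM ADP (final) and substrate. Test compounds were added before ADP at multiple concentrations.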
RE007 growth inh: less growth of the S. pombe RE007 Vpr strain; 360,000 tested, 0.21% active; AID 651644; S. pombe RE007 Vpr strain, BacTiter-Glo ATP luminescence, 24 h; Potency, µM (titrated, usually from 92.2 µM), hits mostly inhibitors; active = well fitted falling curve with a large enough effect; inconclusive = small, poorly fitted or top-dose-only effect; inactive = no such curve, though single readings can be large or run the other way; also: nearly all actives have a fitted effect of over 50% in size
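Fission yeast RE007 carrying one integrated HIV-1 vpr copy, seeded at OD 0.01 in PMG+AL medium with 23 nL pinned compound. Grown 24 h at 30 degrees; viability read by BacTiter-Glo luminescence after 5 min.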
Large screens that a line does not name were inactive. Only some compounds are listed: those with a hit (about 0.68% of all), similar ones and a draw of the others. Unless noted, calls follow the shape of the dose curve; as a rule, active = well fitted curve in the direction sought with a large enough effect; inconclusive = small, poorly fitted or top-dose-only effect, or another doubt; inactive = no such curve, though single readings can be large; an effect the other way counts as inactive or inconclusive.

Cc1oc(=O)c(NC(=O)c2ccccc2)cc1C(N)=O	none
COc1ccc(NC(=O)c2ccccn2)cc1	LmPK inh 11.2µM, RE007 growth inh inconclusive
Cc1cccc(NC(=S)NCC23C=CC(O2)C2C(=O)N(c4ccc(Cl)cc4)C(=O)C23)c1 (stereo not given)	RE007 growth inh 3.55µM
C=CCN(CC=C)C(=O)c1c(OC)cccc1OC	none
COc1ccc(CN2CCNC(=O)C2CC(=O)N(C)Cc2ccncn2)c(OC)c1 (stereo not given)	none
C=CCN(CC=C)c1cnn(-c2nc3ccccc3[nH]2)c(=O)c1Cl	LmPK inh 16µM
Cc1ccc(COn2c(-c3ccc(Cl)cc3Cl)nc3ncccc32)cc1	RE007 growth inh inconclusive
O=C(Nc1cc2ccccc2oc1=O)c1ccccc1	LmPK inh 4.5µM
O=C(OCN1C(=O)c2ccccc2C1=O)C1CCCCC1	none
Cn1ccc2c(-c3ccc(C(C)(C)C)cc3)cc3c(c21)C1CCC3C1 (stereo not given)	none (no result: LmPK inh)
C(=C\c1nc2ccccc2[nH]1)/c1ccccc1	LmPK inh 8.9µM, Tb PYK inh inconclusive, RE007 growth inh 32µM
O=[N+]([O-])c1ccc(O)c(N=Cc2sc3ccccc3c2O)c1	AMA1 RON2 block inconclusive
CC(=O)n1nc(-c2ccccc2)nc1NCc1ccc(N(C)C)cc1	AMA1 RON2 block 8.91µM
O=c1[nH][nH]c(=S)n1C1CCCCC1	LmPK inh inconclusive, Tb PYK inh 2.5µM
Cc1ccc(S(=O)(=O)NCC23C=CC(O2)C2C(=O)N(c4ccccc4)C(=O)C23)cc1 (stereo not given)	RE007 growth inh 8.91µM
CC(c1ccc(F)cc1)n1c(-c2cccs2)n[nH]c1=S (stereo not given)	LmPK inh inconclusive, Tb PYK inh 7.1µM
Cc1nc2cc(C)c(C)cc2s1	none
CCOC(=O)CNC(=O)c1sc(NC(=O)c2ccccc2F)nc1C	LmPK inh 13µM
COC1=C(Nc2ccc(C)cc2)C(=O)c2ccccc2C1=O	AMA1 RON2 block 10µM, RE007 growth inh inconclusive
CCOc1ccc(OCCC(=O)OC(C)C(=O)Nc2ccc(Cl)cn2)cc1 (stereo not given)	none (no result: LmPK inh)
N#Cc1c(C(F)(F)F)cc(-c2cccs2)nc1SCC(=O)Nc1cccc(Cl)c1	none (no result: LmPK inh, AMA1 RON2 block, RE007 growth inh)
O=C(Oc1c(Cl)cc(Cl)c2cccnc12)c1cccs1	RE007 growth inh 5.62µM
Cc1oc(=O)c(NC(=O)c2cccc(Cl)c2)cc1C(=O)c1ccccc1	Tb PYK inh inconclusive, RE007 growth inh 14µM
O=C(NCCCn1ccnc1)/C(=C\c1ccco1)NC(=O)c1ccco1	none
Cc1ccc(C(=O)c2c(C)oc3c2C(=O)C(=O)c2ccccc2-3)cc1	RE007 growth inh 25.1µM
Cc1cc(N2CCOCC2)ccc1/C=C1\C(=O)NC(=O)N(c2ccccc2)C1=O	Tb PYK inh inconclusive
Cc1ccc(-c2cc(C(=O)O)c3cc(Br)ccc3n2)o1	Tb PYK inh 10µM (no result: RE007 growth inh)
COC(=O)c1ccc(Cl)c(NC(=O)Cc2ccccc2[N+](=O)[O-])c1	none
Cc1ccc(NC2=C(N3CCCCC3)C(=O)c3ccccc3C2=O)cc1	none
CCN1CCN(c2ccc([N+](=O)[O-])cc2C=C2C(=O)NC(=O)NC2=O)CC1	Tb PYK inh 22.4µM
CC1=C(Nc2ccc(C(=O)O)cc2)C(=O)c2ccccc2C1=O	none
CC(C)OCCCNC1=C(Cl)C(=O)c2ccccc2C1=O	AMA1 RON2 block 20µM, RE007 growth inh inconclusive
O=C1c2ccccc2C(=O)c2c(Nc3ccc(CCO)cc3)ccc(O)c21	LmPK inh inconclusive, AMA1 RON2 block 8.9µM (no result: RE007 growth inh)
C=CCc1c(C)[nH]c2c(OC)cccc2c1=S	LmPK inh 2µM, Tb PYK inh inconclusive
CC(CCc1ccccc1)NC(=O)Cn1c(=O)nc(-c2ccccc2)c2ccccc21 (stereo not given)	none (no result: LmPK inh, AMA1 RON2 block, RE007 growth inh)
CCCCC#Cc1ccccc1CC(=O)Nc1ccccc1	none
Cc1cc(-c2nc3ccccc3[nH]2)ccc1N	LmPK inh 15.8µM, RE007 growth inh inconclusive
C#CCNC(=O)C1=C[C@@H](c2ccc3c(c2)OCO3)C[C@@H](OCc2ccc(CO)cc2)O1	none (no result: LmPK inh)
CCCCCCCCCCCCCCC(O)C[N+](C)(CCO)CCO (stereo not given)	RE007 growth inh 32µM (no result: LmPK inh)
Cc1cccc(NC(=S)NNC(=O)COc2ccc(Cl)cc2Cl)c1	none
